Inconclusive results are not listed. The source made the active and inactive calls. Unless noted, calls follow the shape of the dose curve; as a rule, active = well fitted curve in the direction sought with a large enough effect in the repeat runs; inconclusive = weak or mixed curves; inactive = no such curve, though single readings can be large; an effect the other way counts as inactive or inconclusive.
How the values were obtained:
[1] = qHTS assay to test for compound auto fluorescence at 535 nm (green) in HEK293 cells (AID 720680)
[2] = qHTS assay to test for compound auto fluorescence at 460 nm (blue) in HEK293 cell free culture (AID 720681)
In short: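 Blue fluorescence (Ex 405/Em 460 nm, triamterene-equivalent) was read immediately after pin transfer of compound or DMSO into medium (DMEM, 10% FBS) without cells.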

[3] = qHTS assay to test for compound auto fluorescence at 535 nm (green) in HEK293 cell free culture (AID 720682)
In short: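 DMEM + 10% FBS, cell-free; cpd or DMSO pinned in; Ex485/Em535 read; output as fluorescein-equivalent signal.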

[4] = qHTS assay to test for compound auto fluorescence at 590 nm (red) in HepG2 cell free culture (AID 720684)
In short: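 Steps: dispense MEM/10% FBS medium, no cells; pin compound or DMSO vehicle; read red channel, Ex/Em 540/590 nm. Output given as Rose Bengal sodium equivalents.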

[5] = qHTS assay to test for compound auto fluorescence at 460 nm (blue) in HepG2 cell free culture (AID 720685)
In short: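 Compound (23 nL) or DMSO pinned into cell-free MEM with 10% FBS; blue fluorescence read at 405/460 nm excitation/emission, expressed as auto-fluorescence equivalency to triamterene.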

[6] = qHTS assay to test for compound auto fluorescence at 535 nm (green) in HepG2 cell free culture (AID 720686)
[7] = qHTS assay to test for compound auto fluorescence at 460 nm (blue) in HepG2 cells (AID 720687)
In short: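 Blue-channel autofluorescence (Ex/Em 405/460 nm, triamterene-equivalent) was measured after 1 hr compound exposure at 37 C, 5% CO2. Cells were HepG2, plated overnight at 37 C in MEM plus 10% FBS.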

[8] = qHTS assay for identifying genotoxic compounds that show differential cytotoxicity against isogenic chicken DT40 cell lines with known DNA damage response pathways - wild type cell line (AID 743012); also: nearly all actives have a fitted effect of over 60% in size; also: potency is read from the fitted curve at half-maximal effect
In short: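 First, wild type DT40 cells were plated at 300 per well and equilibrated about 0.5 h at 37 C/5% CO2. Next, compounds in DMSO were added and exposure lasted 40 h. Finally, CellTiter-Glo was added for 30 min at room temperature and luminescence recorded.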

[9] = qHTS assay for identifying genotoxic compounds that show differential cytotoxicity against isogenic chicken DT40 cell lines with known DNA damage response pathways - Rev3 mutant cell line (AID 743014); also: nearly all actives have a fitted effect of over 55% in size; also: potency is read from the fitted curve at half-maximal effect
[10] = qHTS assay for identifying genotoxic compounds that show differential cytotoxicity against isogenic chicken DT40 cell lines with known DNA damage response pathways - Rad54/Ku70 mutant cell line (AID 743015); also: nearly all actives have a fitted effect of over 60% in size; also: potency is read from the fitted curve at half-maximal effect
[11] = qHTS assay to identify small molecule antagonists of the androgen receptor (AR) signaling pathway using the MDA cell line - cell viability counter screen (AID 743041; also: nearly all actives have a fitted effect of over 45% in size)
In short: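 Cells were plated at 3,000 per well and left 5 h. Compounds in DMSO were then pinned in, followed by R1881. After 16 h at 37C, CellTiter-Fluor fluorescence gave viability.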

[12] = qHTS assay to test for compound auto fluorescence at 590 nm (red) in HEK293 cell free culture (AID 720683)
In short: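 Red-channel autofluorescence of compounds in culture medium (DMEM, 10% FBS), no cells, measured at 540/590 nm. Rose Bengal sodium is the reference fluorophore for equivalence.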

[13] = molecular target: Glucocorticoid receptor (Homo sapiens) (UniProt P04150); experiment: qHTS assay to identify small molecule agonists of the glucocorticoid receptor (GR) signaling pathway (AID 720691; active = well fitted activation curve with a large enough effect in the signal ratio in the repeat runs, not every such curve was filed as active; the % refers to the signal ratio)
Glucocorticoid receptor (Homo sapiens), sequence (P04150 whole entry, looked up): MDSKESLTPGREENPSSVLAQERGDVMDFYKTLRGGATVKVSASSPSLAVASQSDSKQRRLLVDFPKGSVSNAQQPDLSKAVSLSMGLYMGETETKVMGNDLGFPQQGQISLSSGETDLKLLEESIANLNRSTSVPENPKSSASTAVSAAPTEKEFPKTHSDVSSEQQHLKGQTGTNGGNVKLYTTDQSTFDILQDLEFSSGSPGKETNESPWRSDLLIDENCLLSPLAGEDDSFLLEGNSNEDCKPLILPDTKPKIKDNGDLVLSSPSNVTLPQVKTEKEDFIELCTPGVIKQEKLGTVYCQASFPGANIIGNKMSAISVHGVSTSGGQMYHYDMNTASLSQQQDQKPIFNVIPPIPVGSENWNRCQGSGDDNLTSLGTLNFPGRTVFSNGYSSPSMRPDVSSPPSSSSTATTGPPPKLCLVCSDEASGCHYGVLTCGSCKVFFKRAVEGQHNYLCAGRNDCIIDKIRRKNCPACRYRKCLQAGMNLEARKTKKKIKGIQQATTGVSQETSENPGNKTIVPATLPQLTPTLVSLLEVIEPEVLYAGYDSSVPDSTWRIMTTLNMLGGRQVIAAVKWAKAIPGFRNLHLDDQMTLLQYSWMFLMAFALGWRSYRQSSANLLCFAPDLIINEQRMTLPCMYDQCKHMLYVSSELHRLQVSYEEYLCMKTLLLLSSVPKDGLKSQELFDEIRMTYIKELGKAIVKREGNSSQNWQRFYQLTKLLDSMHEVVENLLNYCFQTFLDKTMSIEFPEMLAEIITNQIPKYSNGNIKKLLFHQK
In short: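 qHTS in GR-bla HeLa cells: 4 h settling at 37 C/5% CO2, 18 h compound incubation at 37 C, 2 h LiveBLAzer B/G FRET substrate at room temperature, fluorescence intensity measured.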

[14] = molecular target: Glucocorticoid receptor (Homo sapiens) (UniProt P04150); experiment: qHTS assay to identify small molecule antagonists of the glucocorticoid receptor (GR) signaling pathway (AID 720692; active = well fitted inhibition curve with a large enough effect in the signal ratio in the repeat runs, not every such curve was filed as active; the % refers to the signal ratio; also: potency is read from the fitted curve at half-maximal effect)
In short: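 Inhibition of glucocorticoid signalling is measured in HeLa cells with a GRE-controlled beta-lactamase reporter; cells are co-treated with compound and 5 nM dexamethasone (final) for 18 h before FRET substrate readout.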

[15] = qHTS assay to identify small molecule antagonists of the glucocorticoid receptor (GR) signaling pathway - cell viability counter screen (AID 720693); also: nearly all actives have a fitted effect of over 55% in size
[16] = qHTS assay to identify small molecule antagonists of the androgen receptor (AR) signaling pathway - cell viability counter screen (AID 743033; also: nearly all actives have a fitted effect of over 45% in size; also: potency is read from the fitted curve at half-maximal effect)
[17] = molecular target: Androgen receptor (Homo sapiens) (UniProt P10275); experiment: qHTS assay to identify small molecule agonists of the androgen receptor (AR) signaling pathway using the MDA cell line (AID 743040; also: nearly all actives have a fitted effect of over 20% in size)
Androgen receptor (Homo sapiens), sequence (P10275 whole entry, looked up): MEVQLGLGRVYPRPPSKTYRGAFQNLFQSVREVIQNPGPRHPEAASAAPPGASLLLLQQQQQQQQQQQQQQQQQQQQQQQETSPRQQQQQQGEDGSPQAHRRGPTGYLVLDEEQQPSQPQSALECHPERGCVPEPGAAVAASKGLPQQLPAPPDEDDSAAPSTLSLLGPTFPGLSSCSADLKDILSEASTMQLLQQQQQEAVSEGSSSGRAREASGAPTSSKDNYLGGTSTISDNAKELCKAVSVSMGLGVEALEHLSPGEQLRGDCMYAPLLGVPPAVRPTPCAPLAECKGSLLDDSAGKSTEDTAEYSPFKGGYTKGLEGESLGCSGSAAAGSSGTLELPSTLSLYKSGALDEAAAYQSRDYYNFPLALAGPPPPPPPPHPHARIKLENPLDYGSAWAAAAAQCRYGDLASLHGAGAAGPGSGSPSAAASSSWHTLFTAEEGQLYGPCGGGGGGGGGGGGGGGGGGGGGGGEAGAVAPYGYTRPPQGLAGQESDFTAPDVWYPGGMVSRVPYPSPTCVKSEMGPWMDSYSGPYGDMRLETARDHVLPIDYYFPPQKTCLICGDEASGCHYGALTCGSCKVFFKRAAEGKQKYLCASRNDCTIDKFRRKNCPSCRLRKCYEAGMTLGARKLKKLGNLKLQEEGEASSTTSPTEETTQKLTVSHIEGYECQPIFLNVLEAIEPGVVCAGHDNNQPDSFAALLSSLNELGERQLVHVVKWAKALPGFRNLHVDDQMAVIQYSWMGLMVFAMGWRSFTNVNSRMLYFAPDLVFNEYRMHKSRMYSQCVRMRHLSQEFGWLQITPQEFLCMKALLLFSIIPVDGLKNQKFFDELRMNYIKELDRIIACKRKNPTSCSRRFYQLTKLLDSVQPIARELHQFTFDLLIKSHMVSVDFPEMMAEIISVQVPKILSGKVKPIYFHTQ
In short: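 Cells plated, 5 h at 37C/0% CO2; compound or DMSO pinned; 16 h at 37C; ONE-Glo added; luminescence measured after 30 min at room temperature. Reporter line: MDA-kb2 with MMTV-luciferase responsive to AR and GR.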

[18] = molecular target: Androgen receptor (Homo sapiens) (UniProt P10275); experiment: qHTS assay to identify small molecule antagonists of the androgen receptor (AR) signaling pathway using the MDA cell line (AID 743042; also: nearly all actives have a fitted effect of over 55% in size; also: potency is read from the fitted curve at half-maximal effect)
In short: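 Antagonist mode: compounds plus R1881 agonist added to MDA-kb2 AR-luc cells, incubated 16 h at 37C. Luciferase reporter luminescence quantified, with multiplexed CellTiter-Fluor readout for cell viability.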

[19] = molecular target: Androgen receptor (Homo sapiens) (UniProt P10275); experiment: qHTS assay to identify small molecule antagonists of the androgen receptor (AR) signaling pathway (AID 743035; active = well fitted inhibition curve with a large enough effect in the signal ratio in the repeat runs, not every such curve was filed as active; the % refers to the signal ratio)
In short: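 Beta-lactamase FRET read (2 h RT incubation with LiveBLAzer B/G) following 16 h of compound plus R1881 treatment of AR-UAS-bla HEK293 cells, which had been pre-incubated 4 h at 37C.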

[20] = molecular target: Androgen receptor (Homo sapiens) (UniProt P10275); experiment: qHTS assay to identify small molecule agonists of the androgen receptor (AR) signaling pathway (AID 743036; active = well fitted activation curve with a large enough effect in the signal ratio in the repeat runs, with a control signal flat, not every such curve was filed as active; the % refers to the signal ratio)
In short: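 Screening used 2,000 AR-bla HEK293 cells per well, treated 16 h at 37C with test compounds in DMSO alongside positive and DMSO-only controls; beta-lactamase activity was then read by LiveBLAzer B/G FRET fluorescence after 2 h at room temperature.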
% is scaled to controls: 0 for no effect and ±100 for the full control effect.

CCOC(=O)OC(C)OC(=O)[C@@H]1N2C(=O)[C@@H](NC(=O)[C@H](N)c3ccccc3)[C@H]2SC1(C)C (some centres not stated)
inactive: fluorescence, % of fluorescein [1] 0.0714% [at 18.6 µM] | fluorescence, % of fluorescent control [2] 0.602% [at 18.6 µM] | activity change [3] -0.0186% [at 18.6 µM] | fluorescence, % of Rose Bengal [4] 0.701% [at 18.6 µM] | fluorescence, % of fluorescent control [5] 0.443% [at 18.6 µM] | fluorescence, % of fluorescein control [6] 0.112% [at 18.6 µM] | fluorescence, % of fluorescent control [7] 0.278% [at 18.6 µM] | Potency [8] | Potency [9] | Potency [10] | Potency [11]

CCOC(=O)c1ccc(OCCN2C[C@H](O)[C@@H](O)[C@H](O)[C@H]2CO)cc1
inactive: Potency [2] | outcome [3] | outcome [12] | outcome [4] | Potency [5] | outcome [6] | Potency [7] | Potency [13] | Potency [14] | Potency [15] | Potency [8] | Potency [9] | Potency [16] | Potency [11]

c1cc(N(CC2CO2)CC2CO2)ccc1Cc1ccc(N(CC2CO2)CC2CO2)cc1 (configuration not stated)
active: Potency [8] 3.44 µM | Potency [9] 0.0611 µM | Potency [16] 54.9 µM | Potency [18] 27.3 µM
inactive: Potency [2] | outcome [3] | outcome [4] | Potency [5] | outcome [6] | Potency [7] | outcome [17] | Potency [11]

O=C1NCCN1CCO
inactive: Potency [2] | outcome [3] | outcome [12] | Potency [5] | outcome [6] | Potency [7] | Potency [15] | Potency [8] | Potency [10] | Potency [16] | Potency [11]

O=C1c2ccccc2C(=O)C1(O)O
active: Potency [9] 24.5 µM
inactive: Potency [2] | outcome [3] | outcome [12] | outcome [4] | Potency [5] | outcome [6] | Potency [7] | Potency [13] | Potency [11]

O=C(O)C[C@H](NC(=O)OCc1ccccc1)C(=O)O
inactive: Potency [2] | outcome [3] | outcome [12] | Potency [5] | outcome [6] | Potency [7] | Potency [13] | Potency [14] | Potency [8] | Potency [10] | Potency [16] | Potency [11]

CCCCC(CC)COP(=O)(O)O (configuration not stated)
inactive: Potency [2] | outcome [3] | outcome [12] | outcome [4] | Potency [5] | outcome [6] | Potency [7] | Potency [13] | Potency [15] | Potency [9] | Potency [10] | Potency [16] | Potency [11]
active: Potency [14] 49.8 µM

CC(C)Nc1cccnc1N1CCN(C(=O)c2cc3cc(NS(C)(=O)=O)ccc3[nH]2)CC1
inactive: Potency [2] | outcome [3] | outcome [12] | Potency [5] | outcome [6] | Potency [7] | Potency [13] | Potency [15] | Potency [9] | Potency [16] | Potency [11]

C=CCc1ccccc1OCC(O)CNC(C)C (configuration not stated)
inactive: Potency [2] | outcome [3] | outcome [12] | outcome [4] | Potency [5] | outcome [6] | Potency [7] | Potency [15] | Potency [8] | Potency [16] | Potency [19] | outcome [20] | outcome [17] | Potency [11] | Potency [18]

CC1(CN2CCC(n3c(=O)[nH]c4ccccc43)CC2)OCc2ccccc2-n2cccc21 (configuration not stated)
inactive: Potency [2] | outcome [3] | outcome [12] | outcome [4] | Potency [5] | outcome [6] | Potency [7] | Potency [13] | Potency [16]
active: Potency [8] 21.1 µM | Potency [9] 29.8 µM | Potency [10] 21.1 µM

Reference: PubChem BioAssay (Tox21)
